Assay outcomes from PubChem.
Hits are enriched below; roughly 22% of the tested compounds scored in any of these assays.
CYP2C19 activ = increases human CYP2C19 enzyme activity; activation factor at 5 µM; P33261; 96,000 tested, under 10 active; recombinant CYP2C19, luciferin-H EGE luminescence; stronger effect = higher value; 0 = fully inhibited enzyme, 1 = untreated enzyme;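 active = activation factor of at least 2 at 5 µM in the primary screen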;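 note: 0 = wells with 2.5 mM tranylcypromine and 1 = vehicle-only wells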
Target sequence (P33261 whole entry, looked up): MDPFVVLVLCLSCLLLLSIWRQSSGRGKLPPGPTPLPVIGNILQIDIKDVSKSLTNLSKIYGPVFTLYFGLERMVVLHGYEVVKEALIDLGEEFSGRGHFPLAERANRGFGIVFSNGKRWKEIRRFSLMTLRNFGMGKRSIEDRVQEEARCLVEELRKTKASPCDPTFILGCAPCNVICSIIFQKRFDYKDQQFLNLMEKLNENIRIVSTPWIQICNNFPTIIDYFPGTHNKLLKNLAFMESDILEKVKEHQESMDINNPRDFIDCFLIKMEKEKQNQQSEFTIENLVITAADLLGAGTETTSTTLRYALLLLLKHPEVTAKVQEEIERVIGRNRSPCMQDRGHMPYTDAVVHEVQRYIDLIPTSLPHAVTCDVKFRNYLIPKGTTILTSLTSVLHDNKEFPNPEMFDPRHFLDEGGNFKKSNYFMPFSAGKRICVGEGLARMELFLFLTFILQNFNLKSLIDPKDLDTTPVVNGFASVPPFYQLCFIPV
CYP2C9 inhib = inhibitors of human CYP2C9. CYP2C9 Supersomes, luciferin-H conversion, luminescence. inhibition, % at 5 µM. actives 20% (n = 96,000);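 active = blocking of liver enzyme CYP2C9 beyond about 50% at 5 µM, limit read from the data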
Measles CPE = protection of cells from measles virus; protection (pct of control), % at 4 µM; Measles virus-infected cells, CPE protection, absorbance; AID 841; actives 1.5% (n = 140,000); in the data active = protection mostly above about 24%, no sharp cut-off; inactive = mostly below about 26%
CYP2C19 inhib = blocks human cytochrome P450 2C19 | CYP2C19 Supersomes, luciferin-H EGE luminescence, 30 min | inhibition, % at 5 µM | actives 21% (n = 96,000) | AID 778;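 active = CYP2C19 inhibition above a set limit at 5 µM in the primary screen, cut at about 50% in these data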;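 note: plate controls were negative control wells for no effect and 2.5 mM tranylcypromine positive control for full effect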
CYP2C9 activ = CYP2C9 (human) activation | P11712 | recombinant CYP2C9, luciferin-H conversion, luminescence; stronger effect = higher value; factor 1 = untreated enzyme, 0 = blocked | activation factor at 5 µM | actives 1.4% (n = 96,000) | AID 1024;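 active = activation factor of 2 or more for CYP2C9 at a 5 µM dose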;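 note: 0 = sulfaphenazole-blocked wells and 1 = vehicle-only wells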
Active calls of the source: *; . = no result given.

SMILES	CYP2C19 activ	CYP2C9 inhib	Measles CPE	CYP2C19 inhib	CYP2C9 activ
Cc1ccc(-c2nn3c(C)nnc3s2)cc1NC(=O)c1cccnc1	0.5	60*	5	50*	0.4
C/C(Cl)=C/CSc1nn2c(=O)c3ccccc3nc2s1	0.3	82*	7	74*	0.2
CCC(=O)c1ccc(OCc2ccc(C(=O)OC)o2)c(OC)c1	0.6	56*	3	40	0.4
O=S(=O)(NCCCc1ccccc1)c1ccc(Cl)cc1	.	.	13	.	.
CCOC(=O)c1c(-c2ccccc2)csc1NC(=O)CSc1nc(C)cc(C)n1	.	.	4	.	.
CCCCCC(C)NC(=S)NC(=O)c1cc(S(=O)(=O)N2CCOCC2)ccc1C (centres undefined)	.	.	27	.	.
Cc1ccc(-n2c(=O)c3sccc3n(Cc3cc(=O)n4cc(Cl)ccc4n3)c2=O)cc1F	.	.	9	.	.
O=C(c1ccc(CS(=O)(=O)c2c(Cl)cccc2Cl)o1)N1CCN(c2ccccn2)CC1	0.1	0	16	93*	1
CCC(=O)N1c2ccc(C)cc2C2=NNC(=S)NC21O (centres undefined)	1	2	17	0	1
OCC#CCSc1nnc(-c2ccncc2)o1	0.8	-6	5	23	1.1
CCOC(=O)C1CCN(C(=O)CCc2ccccc2)CC1	0.3	46	3	71*	0.5
O=C1c2ccccc2C(=O)C1c1ccc2ccccc2n1	0.2	74*	1	82*	0.3
Brc1ccccc1-c1nnc(CSc2nnc3sc4ccccc4n23)o1	0.2	24	21	79*	0.8
COc1ccc(C)cc1S(=O)(=O)N1CCC(C)CC1	0.7	-37	6	32	1.4
C=CCOc1ccc2c(c1)C(=NO)c1cc(OCC=C)ccc1-2	0.7	82*	18	33	0.2
Cc1[nH]c2ccccc2c1C1(O)C(=O)N(C(C)C)c2ccccc21 (centres undefined)	0.1	6	3	95*	0.9
NC(=O)c1c(NC(=O)Cc2cccs2)sc2c1CCC2	0.6	58*	45*	44	0.4
O=C(Cc1ccccc1)N/N=C/c1ccccc1OCc1ccc(Cl)cc1	0.8	62*	37	24	0.4
CCOC(=O)CSc1nc(C)c2ccc(C)cc2n1	.	.	18	.	.
COc1ccc(S(=O)(=O)N2CCCC2C(=O)Nc2nccs2)cc1 (centres undefined)	1	23	11	0	0.8
Cc1ccc(C(=O)NC(=S)Nc2ccc3c(c2)OCCO3)c(C)c1	1	-79	5	-4	1.8
CCCNC(=O)c1ccc2c(c1)C1C3CCC(C3)C1C(c1ccccc1)N2 (centres undefined)	0.1	100*	4	89*	0
CC(C)OCCCNC(=O)c1cc2c(s1)CS(=O)(=O)C2	0.9	-11	25	7	1.1
COC(=O)Cn1cc(C(=O)OC)c2ccccc21	0.9	2	7	6	1
Cc1cccc(N2CCN(C(=O)C3CCN(S(=O)(=O)c4cccc5nsnc45)CC3)CC2C)c1 (centres undefined)	0.7	17	18	34	0.8
SMILES	CYP2C19 activ	CYP2C9 inhib	Measles CPE	CYP2C19 inhib	CYP2C9 activ
CCCCNC(=O)CC(C(=O)N1CCc2ccccc21)n1ccnc1 (centres undefined)	0.3	34	9	74*	0.7
Cc1onc(-c2ccccc2Cl)c1C(=O)Nc1cccc2cccnc12	0.2	46	20	76*	0.5
Cc1ccc(C)c(C(=O)CC2(O)C(=O)Nc3ccccc32)c1 (centres undefined)	0.8	-4	2	19	1
CCNc1nc(NC(C)C)nc(Oc2ccc(/C=N/O)cc2)n1	0.9	69*	26	5	0.3
COC(=O)c1cccc(N(C(=O)CNC(=O)c2ccco2)C(C(=O)NC2CCCC2)c2ccco2)c1 (centres undefined)	0.7	64*	5	25	0.4
O=C(NC1CCCC1)C(NS(=O)(=O)c1cccc2nsnc12)c1ccccc1 (centres undefined)	0.9	50*	7	6	0.5
COc1ccccc1S(=O)(=O)Cc1ccc(C(=O)N2CCN(c3ccccc3)CC2)o1	0.8	22	.	24	0.8
CC(C)(C)NC(=O)CN(C(=O)Cn1nnc(-c2ccccc2F)n1)c1cccc2c1CCCC2	0.4	88*	4	57*	0.1
COc1ccc(CCNc2oc(COc3ccccc3)nc2C#N)cc1	0.5	70*	14	50	0.3
COC(=O)c1ccccc1S(=O)(=O)N1Cc2cc([N+](=O)[O-])ccc2Oc2ccccc21	0	62*	10	100*	0.4
Cc1cc(NS(=O)(=O)c2ccccc2)cc(Cl)c1O	0	-74	.	100*	1.7
Cc1ccc(C(=O)NC2CCCCCC2)o1	0.7	3	17	35	1
CCCCN(CCCC)CCCOC(=O)c1ccc(N)cc1	.	.	13	.	.
Cc1cccc(NC(=O)Cn2c(/C=C/c3ccccc3)nc3ccccc32)c1	.	.	3	.	.
COC(=O)c1cc(Br)c(=O)n(-c2ccc(F)cc2)c1	0.1	15	12	89*	0.9
Cn1c(=O)c(Cc2ccccc2)c(O)c2ccccc21	0.3	50	8	71*	0.5
CCOc1ccc2nc(NCCNC(=O)C(C)C)c(C)cc2c1	0.2	94*	9	77*	0.1
Cc1ccc(CC2SC(=O)NC2=O)cc1Cl (centres undefined)	.	.	10	.	.
Cc1c(S(=O)(=O)Nc2ccc3c(c2)OCCO3)c(=O)n(C)c(=O)n1C	0.8	10	2	23	0.9
CCOc1ccc(OCc2ccc(C(=O)N3CCCC3)o2)cc1	0.6	57*	1	39	0.4
COc1ccc(N2C(=O)C3CCCN3C2c2cccc(Br)c2)cc1 (centres undefined)	0.5	52*	3	46	0.5
COc1ccc(Nc2nc(N)nc(CN3CCc4ccccc4C3)n2)cc1	0.6	56*	7	38	0.4
COc1ccc(N(C(=O)Cn2nnc(-c3ccc(Cl)cc3)n2)C(C(=O)NCC2CCCO2)c2ccc(C)cc2)cc1 (centres undefined)	1.1	7	9	-12	0.9
O=C(CCn1c(=O)oc2ccccc21)Nc1nc2ccccc2s1	0.5	59*	40*	52*	0.4
COc1ccc2[nH]c(=O)c(CN(CCO)C(=O)c3ccccc3F)cc2c1	1	6	11	-2	0.9
SMILES	CYP2C19 activ	CYP2C9 inhib	Measles CPE	CYP2C19 inhib	CYP2C9 activ
CCOC1(C(F)(F)F)NC(=O)N(Cc2ccc(OC)cc2)C1=O (centres undefined)	0.6	14	34*	38	0.9
COc1cccc(CC(=O)Nc2nc(-c3cccnc3)cs2)c1	.	.	16	.	.
N#Cc1c(N)oc(-c2ccco2)c1-c1ccco1	0.8	64*	9	22	0.4
CCCn1c(Cc2ccccc2)n[nH]c1=S	0.8	-5	28	16	1.1
CCn1c(SCc2nc3ccccc3c(=O)[nH]2)nc2ccccc2c1=O	.	.	26	.	.
Cc1nn(Cc2c(F)c(F)c(F)c(F)c2F)c(C)c1NC(=O)c1c(-c2ccccc2)nn(-c2ccccc2)c1C	0.7	35	3	27	0.6
